HT1080 IDH1KD tx = qHTS for induction of synthetic lethality in tumor cells producing 2HG: qHTS for the HT-1080-IDH1KD cell line | Potency, µM (doses to about 46.1 µM), for the others: at the highest dose activity, negative = toxicity, usual class: cytotoxic | HT-1080 IDH1 knockdown viability, ATP luminescence, 48 h | AID 686971, 2013 | 360,000 tested, 2% active;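 also: potency is read from the fitted curve at half-maximal effect; 0% = DMSO wells and -100% = cell-free medium wells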
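After a 2 h attachment period, IDH1KD HT-1080 cells took pin-transferred compound for 48 h at 37 °C; ATP-based luminescence after 10 min room-temperature reagent incubation reported viability.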
HT1080NT lethal = qHTS for induction of synthetic lethality in tumor cells producing 2HG: qHTS for the HT-1080-NT fibrosarcoma cell line; HT-1080-NT fibrosarcoma viability, CellTiter-Glo ATP luminescence, 48 h; Potency, µM (doses to about 46.1 µM), for inactives: top-dose activity, negative = less viability, actives largely listed as cytotoxic; 360,000 tested, 1.6% active;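 also: NT is the 2HG producing partner of a matched IDH1 knockdown line; potency is read from the fitted curve at half-maximal effect; 0% = DMSO-treated cells and -100% = media-only wells without cells; nearly all actives have a fitted effect of over 55% in size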
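A 48-hour cytotoxicity screen used HT-1080-NT cells plated 2 hours before compound delivery. ATP-based CellTiter-Glo luminescence measured viability, normalized to DMSO and no-cell controls.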
DT40 TDP1 no CPT = qHTS for Inhibitors of human tyrosyl-DNA phosphodiesterase 1 (TDP1): qHTS in cells in absence of CPT | Potency, µM (top dose mostly 46.2 µM), for the others: at the top dose activity change, negative = growth inhibition, actives largely listed as inhibitors | 420,000 tested, 15% active | DT40 Tdp1-/- hTDP1 cells, no CPT, ATP luminescence, 48 h | AID 686978, 2013; also: potency is read from the fitted curve at half-maximal effect; nearly all actives have a fitted effect of over 55% in size
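Compound effects on proliferation are scored in DT40 Tdp1-/-;hTDP1 cells in the absence of CPT. ATP levels (CellTiter-Glo luminescence) are recorded after a ≥48 hr, 37 °C incubation.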
TDP1 cell CPT = qHTS for Inhibitors of human tyrosyl-DNA phosphodiesterase 1 (TDP1): qHTS in cells in presence of CPT; chicken DT40 Tdp1-/-;hTDP1 cells + 20 nM CPT, ATP luminescence, 48 h; Potency, µM (top dose mostly 46.2 µM), without a hit: at the top dose activity change, negative = growth inhibition, hits mostly inhibitors; 420,000 tested, 12% active; also: potency is read from the fitted curve at half-maximal effect; nearly all actives have a fitted effect of over 55% in size
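Chicken DT40 Tdp1-/- cells complemented with human TDP1, 400 cells/well, exposed to compounds plus 20 nM camptothecin for at least 48 h at 37 C; viability read as ATP content by CellTiter-Glo luminescence.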
IL1B secr inh = qHTS for Inhibitors of Inflammasome Signaling: IL-1-beta AlphaLISA Primary Screen. AID 743279, 2014. THP-1 LPS/ATP IL-1B secretion, AlphaLISA, 16 h; hits give low values. 360,000 tested, 4.7% active. activity change, % at 57.5 µM; in the data active = activity change below about -50%; inconclusive = mostly about -30% to -49%
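THP-1 cells pretreated 1 hr with compounds (up to 57.5 uM final), then stimulated with LPS (250 ng/mL final) plus ATP (1.25 mM final); secreted IL-1B measured by AlphaLISA after 16 hr, decreased signal indicating inhibition.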
Numbers without * were called inactive; [ ] = dose if it differs, or a comment. This is a sample that favours compounds with a hit; in the whole collection about 19% have one here. Unless noted, calls follow the shape of the dose curve; as a rule, active = well fitted curve in the direction sought with a large enough effect; inconclusive = small, poorly fitted or top-dose-only effect, or another doubt; inactive = no such curve, though single readings can be large; an effect the other way counts as inactive or inconclusive. Unless noted, % is scaled to controls: 0 for no effect and ±100 for the full control effect.

How did CC(C)C1C(=O)N(Cc2cn(CC3CCCCC3)nn2)CCS(=O)(=O)N1Cc1ccc(-c2ccc(F)cc2)cc1 (configuration not stated) do in these assays?
HT1080 IDH1KD tx: inconclusive; HT1080NT lethal: inconclusive; DT40 TDP1 no CPT: 9.2µM*; TDP1 cell CPT: -20%; IL1B secr inh: -23

What do the screens show for `Cc1ccc(-n2ncc(C(=O)NC3CCCCC3)c2C2CCN(C(=O)OC(C)(C)C)CC2)cc1`?
DT40 TDP1 no CPT: 23µM*; TDP1 cell CPT: inconclusive

What do the screens show for `COc1ccc(NC(=O)c2cc(S(=O)(=O)N3CCOCC3)ccc2C)cc1S(=O)(=O)N1CCCCC1`?
HT1080 IDH1KD tx: -11%; HT1080NT lethal: -4%; DT40 TDP1 no CPT: inconclusive; TDP1 cell CPT: -24%; IL1B secr inh: 2

How did O=C(COC(=O)c1ccccc1)NC1CCCCCC1 do in these assays?
HT1080 IDH1KD tx: -2%; HT1080NT lethal: -6%; DT40 TDP1 no CPT: -15%; TDP1 cell CPT: -8%; IL1B secr inh: 12

Results for NS(=O)(=O)c1cnccc1Nc1cccc(F)c1 ?
HT1080 IDH1KD tx: 12%; HT1080NT lethal: 5%; DT40 TDP1 no CPT: -3%; TDP1 cell CPT: 1%; IL1B secr inh: -1

What do the screens show for `COc1ccc(S(=O)(=O)Nc2cccc(-c3ccc(N4CCCCCC4)nn3)c2)cc1OC`?
HT1080 IDH1KD tx: -5%; HT1080NT lethal: -6%; DT40 TDP1 no CPT: inconclusive; TDP1 cell CPT: inconclusive; IL1B secr inh: -8

How did CCC(=O)Nc1ccccc1-c1nc2ccccc2n(C(C)C(=O)Nc2ccc(OC)cc2)c1=O (configuration not stated) do in these assays?
DT40 TDP1 no CPT: 15µM*; TDP1 cell CPT: inconclusive

How did Cc1ccc(CSc2nc3ccccc3c(=O)n2C)cc1 do in these assays?
HT1080 IDH1KD tx: -14%; HT1080NT lethal: -23%; DT40 TDP1 no CPT: inconclusive; TDP1 cell CPT: inconclusive; IL1B secr inh: 54

Results for CCOC(=O)c1ccc(N2C(=O)C(O)=C(C(C)=O)C2c2ccccn2)cc1 (configuration not stated) ?
HT1080 IDH1KD tx: 4%; HT1080NT lethal: 6%; DT40 TDP1 no CPT: 0%; TDP1 cell CPT: 0%; IL1B secr inh: 13

How did CN1CCC[C@H]1CCNc1ccc2c(=O)c3ccccc3n(C)c2c1 do in these assays?
HT1080 IDH1KD tx: -2%; HT1080NT lethal: -4%; DT40 TDP1 no CPT: inconclusive; TDP1 cell CPT: inconclusive; IL1B secr inh: -72*

How did CCCCc1[nH]nc2c1C1(C(=O)N(CC)c3ccccc31)C(C#N)=C(N)O2 (configuration not stated) do in these assays?
HT1080 IDH1KD tx: 0%; HT1080NT lethal: -2%; DT40 TDP1 no CPT: -7%; TDP1 cell CPT: 2%; IL1B secr inh: -3

How did CCOC(=O)c1cc(-c2ccc(F)cc2)n(CC(=O)NC2CCCCC2)c1C do in these assays?
DT40 TDP1 no CPT: inconclusive; TDP1 cell CPT: -26%

Results for O=C(CSc1nc2cc([N+](=O)[O-])ccc2n1-c1ccccc1)NCc1ccc2c(c1)OCO2 ?
HT1080 IDH1KD tx: -3%; HT1080NT lethal: -3%; DT40 TDP1 no CPT: 23µM*; TDP1 cell CPT: 15µM*; IL1B secr inh: 7

How did CC(C)CN(CCCNC(=O)CN1C(=O)CSc2ccc(S(=O)(=O)N3CCOCC3)cc21)CC(C)C do in these assays?
HT1080 IDH1KD tx: 8%; HT1080NT lethal: 15%; DT40 TDP1 no CPT: 9%; TDP1 cell CPT: -6%; IL1B secr inh: 14

What do the screens show for `O=C(OCc1nnc(-c2ccccc2)o1)c1ccc(S(=O)(=O)NCc2ccco2)cc1`?
HT1080 IDH1KD tx: 0%; HT1080NT lethal: 13%; DT40 TDP1 no CPT: 23µM*; TDP1 cell CPT: inconclusive; IL1B secr inh: 0

What do the screens show for `Cc1cccc(OCCN2CSC(=S)N(C)C2)c1`?
HT1080 IDH1KD tx: inconclusive; HT1080NT lethal: 18µM*; DT40 TDP1 no CPT: 3.3µM*; TDP1 cell CPT: 4.6µM*; IL1B secr inh: -96*

What do the screens show for `O=C(CSc1ccc2c(c1)OCCO2)N1CCN(c2ccccc2O)CC1`?
HT1080 IDH1KD tx: 0%; HT1080NT lethal: -3%; DT40 TDP1 no CPT: 23µM*; TDP1 cell CPT: 23µM*; IL1B secr inh: 0

What do the screens show for `CCC1(c2ccc(F)cc2)NC(=O)NC1=O` (configuration not stated)?
HT1080 IDH1KD tx: 23%; HT1080NT lethal: 16%; DT40 TDP1 no CPT: -2%; TDP1 cell CPT: 2%; IL1B secr inh: -8

How did O=C(Nc1nnc(SCc2ccc(F)cc2)s1)c1ccccn1 do in these assays?
HT1080 IDH1KD tx: inconclusive; HT1080NT lethal: inconclusive; DT40 TDP1 no CPT: 5.2µM*; TDP1 cell CPT: 2.6µM*; IL1B secr inh: 0

Results for Cc1cccc(-n2cc(CN3CCN(c4ccccn4)CC3)c(-c3cccc(F)c3)n2)c1 ?
HT1080 IDH1KD tx: -5%; HT1080NT lethal: 0%; DT40 TDP1 no CPT: -3%; TDP1 cell CPT: inconclusive; IL1B secr inh: 3

What do the screens show for `COc1cc(C2C3CN(C)CC=C3C(C#N)=C(N)C2(C#N)C#N)ccc1OC(C)C` (configuration not stated)?
HT1080 IDH1KD tx: -10%; HT1080NT lethal: -4%; DT40 TDP1 no CPT: -27%; TDP1 cell CPT: -29%; IL1B secr inh: -11

How did COc1ccccc1-c1ccnc(-n2ncc(C(=O)NC(c3cccnc3)C(F)(F)F)c2C)n1 (configuration not stated) do in these assays?
DT40 TDP1 no CPT: inconclusive; TDP1 cell CPT: -5%[9.04 µM]

What do the screens show for `Cc1csc(-c2cnn(-c3ccccc3)c2NC(=O)c2ccc(C(F)(F)F)cc2)n1`?
HT1080 IDH1KD tx: -19%; HT1080NT lethal: -2%; DT40 TDP1 no CPT: 23µM*; TDP1 cell CPT: inconclusive; IL1B secr inh: -20

What do the screens show for `COc1ccc2cc(-c3cc(C(=O)OCC(=O)NC4CCS(=O)(=O)C4)c4ccccc4n3)ccc2c1` (configuration not stated)?
HT1080 IDH1KD tx: 10µM*; HT1080NT lethal: inconclusive; DT40 TDP1 no CPT: inconclusive; TDP1 cell CPT: inconclusive; IL1B secr inh: -19

Results for CCOC(=O)[C@]12CCC=C1N(Cc1ccco1)C(=O)[C@H](CC(=O)N1CCN(C(=O)C3CC3)CC1)C2 ?
HT1080 IDH1KD tx: 17%; HT1080NT lethal: 12%; DT40 TDP1 no CPT: -2%; TDP1 cell CPT: 16%; IL1B secr inh: 13

What do the screens show for `CC1=C(C(=O)N2CCOCC2)CC(CC(=O)NC2CC2)C(=O)N1Cc1ccc(C(C)(C)C)cc1` (configuration not stated)?
HT1080 IDH1KD tx: 2%; HT1080NT lethal: -6%; DT40 TDP1 no CPT: -28%; TDP1 cell CPT: -26%; IL1B secr inh: 11

How did COc1cccc(Cn2c(=O)n(-c3cc(C)cc(C)c3)c(=O)c3oc4ccccc4c32)c1 do in these assays?
DT40 TDP1 no CPT: 16µM*; TDP1 cell CPT: inconclusive

From PubChem BioAssay
